From PubChem
In the library only some 8.1% were active in any assay of this set; here they are far more common.
KB-3-1 tox – KB-3-1 parental cell cytotoxicity; KB-3-1 viability, CellTiter-Glo ATP luminescence, 72 h; Potency, µM (titrated, usually from 46.1 µM), hits mostly cytotoxic; 1.4% of 400,000 active; note: % is set by controls: 0 for no effect and ±100 for the full control effect; nearly all actives have a fitted effect of over 60% in size
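Cells are dispensed, compounds pinned in, plates held at 37 °C for 72 h, then CellTiter-Glo is added and luminescence read after 10 minutes. Cell line: parental KB-3-1 in phenol-red-free DMEM, 10% FBS.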
KB-V1 cytotox – KB-V1 MDR subline cytotoxicity; KB-V1 MDR cells viability, CellTiter-Glo, 72 h; Potency, µM (titrated, usually from 46.1 µM), hits mostly cytotoxic; 3.4% of 400,000 active; AID 1347076; note: % is set by controls: 0 for no effect and ±100 for the full control effect; nearly all actives have a fitted effect of over 60% in size
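Cells of the MDR subline KB-V1 are plated, dosed with compound at multiple concentrations, and incubated 72 h at 37 degrees C; CellTiter-Glo is then added and luminescence read after 10 min.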
MCF10A rerep – inducers of DNA re-replication in MCF 10A breast cells; AID 624296; 2.9% of 350,000 active; MCF 10A DNA re-replication, Hoechst nuclear intensity, 48 h; Potency, µM (doses to about 46.1 µM), for the others: at the highest dose activity, positive = re-replication, actives largely listed as activators; note: % of control where 0% means no effect; nearly all actives have a fitted effect of over 50% in size
SW480 rerep – DNA re-replication induction in SW480 cells | Potency, µM (series often up to 46.1 µM), inactives show at the top dose re-replication activation, hits mostly activators | SW480 DNA re-replication, Hoechst DNA content imaging, 48 h | 1.8% of 340,000 active; note: % of control where 0% means no effect; nearly all actives have a fitted effect of over 55% in size
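Treated cells incubate 48 hr (37 C, 5% CO2), are stained 40 min with Hoechst, and nuclear fluorescence is enumerated; a rise in nuclei with high DNA signal marks re-replication.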
ELG1 repair inh – blocks ELG1-dependent DNA repair in HEK293T cells | AID 504467 | 2.3% of 330,000 active | Potency, µM (doses to about 46.1 µM), inactives show at the highest dose activity change, negative = inhibition, actives largely listed as inhibitors | HEK293T ELG1-luciferase reporter, luminescence, 16 h; DNA damage induced by 5-fluorouridine; note: % is set by controls: 0 for no effect and ±100 for the full control effect; nearly all actives have a fitted effect of over 55% in size
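Luminescence from the luciferase reporter, measured 30 min after ONE-Glo reagent at room temperature, was the read-out. Beforehand, 2,000 cells per well were exposed for 16 hr at 37 °C to 5-fluorouridine together with compound or vehicle.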
Numbers without * were called inactive; i = inactive; ? = inconclusive; . = no result shown; ! = not active in a repeat. Calls come from the whole dose curve; as a rule, active = well fitted curve in the direction sought with a large enough effect; inconclusive = small, poorly fitted or top-dose-only effect, or another doubt; inactive = no such curve, though single readings can be large; an effect the other way counts as inactive or inconclusive. Potency is the fitted concentration of half-maximal effect.

SMILES	KB-3-1 tox	KB-V1 cytotox	MCF10A rerep	SW480 rerep	ELG1 repair inh
CCS(=O)(=O)c1nnnn1-c1ccccc1S(C)(=O)=O	i	i	?	?	14.6µM*
O=c1cc(-c2ccccc2)nc(Cc2c(Cl)cccc2Cl)[nH]1	i	i	2.9%	-9.2%	6.0%
CC(=O)Nc1ccc(S(=O)(=O)Nc2cccc3cccnc23)cc1	i	?	-0.4%	-4.3%	-5.8%
O=C(CN1CCC(n2nnc3ccccc32)CC1)NCc1cccs1	i	23.1µM*	9.8%	1.5%	-11.3%
C=CCNc1nc(C)c(C(C)=O)cc1C#N	i	i	-3.6%	2.8%	11.9%
COc1ccccc1NC(=O)c1cc(-c2ccc(OC)c(OC)c2)nc2ccccc12	i	i	14.4%	16.2%	-6.4%
Fc1ccc(NCc2nnc(SCc3nnc(-c4ccccc4)o3)n2Cc2ccccc2)cc1	i	?	6.3%	3.5%	15.8µM*
O=[N+]([O-])c1ccc(N(CC2CO2)S(=O)(=O)c2ccccc2)cc1 (stereo unspecified)	i	i	9.7%	-6.2%	?
Cc1ccccc1CN(C)Cc1cc(=O)oc2c(C)c(C)ccc12	?	?	?	?	24.1%
COc1cccc(NC(=O)c2cc(-c3cccnc3)nc3c(Cl)cccc23)c1	i	2.91µM*	?	16.2%	?
CC(C)=CCN1CCN(Cc2nc(-c3ccc(F)cc3)cs2)CC1CCO (stereo unspecified)	i	?	?	18.7%	-15.8%
CN1/C(=C\C(=O)CSc2nnc(NCc3ccccc3)s2)C(C)(C)c2ccccc21	i	?	18.4µM*	9.7%	18.4µM*
Cc1ccc(CN2C(=O)C3CCCN3c3ncccc32)cc1 (stereo unspecified)	i	i	23.1µM*	?	-21.8%
Cc1[nH]nc(N=CC2=C(O)CC(C)(C)CC2=O)c1-c1ccccc1	?	23.1µM*!	18.0%	-4.4%	13.1%
CCCCNC(=S)NNC(=O)c1csc(CC)c1	i	i	7.7%	-5.5%	18.1%
CC(C)NC(=O)NNC(=O)c1cc(COc2cc(Cl)cc(Cl)c2)on1	i	i	-0.5%	-4.7%	-7.4%
CCOc1ccccc1NC(=O)c1cc(-c2ccccn2)nc2ccccc12	18.4µM*	?	?	?	?
O=S(=O)(Nc1cccc2cccnc12)c1ccc(S(=O)(=O)N2CCCC2)cc1	i	?	?	2.91µM*	-14.9%
CN(C)c1ccc(/C=C/c2cncc3ccccc23)cc1	i	i	.	.	.
Cc1cc(Nc2ccc(F)cc2C)n2ncnc2n1	i	i	0.7%	-10.3%	19.8%
NC(=O)c1c(N)[nH]c(C(=O)c2ccccc2)c1-c1ccncc1	i	i	.	.	.
COc1ccc(NC(=O)c2ccc[n+]([O-])c2)cc1	i	i	-0.1%	-5.2%	7.5%
NS(=O)(=O)c1ccc(NC(=S)Nc2ccn(Cc3cccc4ccccc34)n2)cc1	?	?	-3.0%	?	20.6µM*
O=[N+]([O-])c1ccc2nc(-c3ccccc3)cc(-c3ccccc3)c2c1	i	i	-1.2%	-4.0%	4.9%
CC(C)CNC(=O)c1ccccc1NC(=O)Nc1ccccc1	i	i	10.8%	-4.8%	-2.7%
SMILES	KB-3-1 tox	KB-V1 cytotox	MCF10A rerep	SW480 rerep	ELG1 repair inh
O=C(Nc1cccc(Cl)c1)C1CC1c1ccccc1 (stereo unspecified)	i	i	15.4%	-70.6%	.
CC1(C)Cc2ccccc2C(N/N=C/c2ccc(Cl)cc2)=N1	?	14.6µM*	?	4.3%	-2.4%
COc1ccc2c(c1)c1ncn(CCN3CCCCC3)c(=O)c1n2C	i	i	5.0%	1.7%	10.8%
CC(CC(=O)NC(C)c1ccc2c(c1)OCCO2)c1ccccc1 (stereo unspecified)	i	25.9µM*	5.4%	-44.3%	0.4%
CSc1nc(N(CCO)CCO)c2sc3nc(-c4ccco4)c4c(c3c2n1)CCC4	i	i	14.6µM*	?	?
N#C/C(=C(\O)c1cc(Cl)sc1Cl)c1nc2ccccc2[nH]1	i	i	20.6µM*	?	3.7%
COc1ccc2c(c1[N+](=O)[O-])CCC/C2=N/OC(=O)c1ccccc1SC	i	i	1.3%	-3.9%	-22.1%
CCn1c(SCC(=O)Nc2nc3c(s2)CCCC3)nnc1-c1ccccc1	i	i	?	-0.1%	?
Cc1nn(-c2cccc(C(F)(F)F)c2)c(Cl)c1/C=N/Nc1cccc(C(=O)O)c1	i	i	1.5%	1.4%	?
COCCCNC(=S)NNC(=O)c1ccccc1Br	i	i	15.1%	-0.5%	4.9%
COc1ccc([N+](=O)[O-])cc1NCc1ccccc1C	i	i	5.8µM*	?	?
Cc1cc2ncn(/N=C/c3ccc([N+](=O)[O-])o3)c2cc1C	i	?	20.6µM*	20.6µM*	-15.1%
COc1ccc(-c2cc(=O)c3c(C)cc(O)cc3o2)cc1	i	2.59µM*	-4.1%	1.4%	.
NC(=S)NN=C1c2cc(Cl)ccc2-c2c1cc(Cl)cc2[N+](=O)[O-]	6.51µM*	14.6µM*	19.7%	?	.
Cc1ccc(/C=C/C(=O)c2ccc(C)cc2)cc1	i	i	15.7%	?	?
Cc1cc(NC(=O)c2cc(-c3ccncc3)nc3c(C)cccc23)no1	3.26µM*	3.66µM*	?	6.51µM*	9.2µM*
O=C(CN1C(=O)NC2(CCCC2)C1=O)NCc1ccco1	i	i	-2.8%	-1.9%	19.1%
CCOc1ccccc1-c1cc(C(=O)Nc2ccc(C(=O)O)cc2)c2ccccc2n1	i	i	?	12.1%	11.5%
CCn1c(CCNC(=O)c2ccc(OC)cc2)nnc1SCc1ccc(Cl)c(Cl)c1	?	4.61µM*	22.9%	-134.3%	?
C=CCNC(=O)COc1ccc(S(=O)(=O)NC2CCCCC2)cc1	i	i	10.3µM*	14.6µM*	-3.0%
O=C(Nc1ccc(Cl)cc1)C1CCCN(c2ncnc3c2nc2n3CCCCC2)C1 (stereo unspecified)	?	i	16.4µM*	4.0%	23.1µM*
